Sampled rows, rich in hits. Any-hit rate of the full collection: about 2.3%.
KKLEB tox: cytotoxicity in KKLEB CF airway cells, primary screen, cytotoxicity control for CF NF-kB inhibitor project, cell-based, uHTS, fluorescence assay plates | KKLEB CF airway cells viability, ATPlite luminescence, overnight; hits give low values; cells stimulated with P. aeruginosa culture filtrate | 0.36% of 360,000 active | AID 602141, 2011 | activity change (cytotoxicity), % at 5 µM;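 active means corrected activity change at or below -50% at 5 µM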
HIF-2a block: HIF-2a reporter inhibitors, primary screen, luminescence, 786-0 RCC cells; AID 624352, 2012; 0.72% of 360,000 active; 786-0 RCC cells HIF-2a reporter, luciferase luminescence, overnight; inhibition, % at 18.8 µM;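 active means inhibition of the luminescence signal of 40% or more relative to plate controls, in a single-dose primary screen at 18.75 µM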
CF NFkB inh: inhibitors of PAF-induced NF-kB signaling, primary screen, cell-based, GFP fluorescence, uHTS | inhibition, % at 5 µM | KKLEB NF-kB-GFP reporter, GFP fluorescence overnight | 0.86% of 360,000 active;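 active means at least 50% inhibition at 5 µM, scaled per plate between neutral and stimulator controls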;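 further: PAF is a Pseudomonas aeruginosa culture filtrate used as stimulus; plate controls were PAF-stimulated DMSO wells for no effect and unstimulated DMSO wells for full effect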
LGR2 inh: inhibitors of bursicon-induced LGR2 CRE-luciferase signal, primary screen, cell-based, HEK293, CRE-luciferase reporter, bursicon stimulation. bursicon-stimulated, 4 h. inhibition, % at 9.99 µM. 0.35% of 380,000 active. AID 720647, 2013;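 active means drop in luminescence signal, shown as inhibition above about 50% in the replicate tests, limit read from the data, passing the limit was not always enough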;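 further: agonist challenge used bursicon conditioned medium at about half maximal strength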
hiPSC survival: enhancers of single-cell hiPSC survival, primary screen, ATPlite luminescence | 0.044% of 360,000 active | survival enhancement, % at 20 µM | 100% = ROCK inhibitor wells, 0% = DMSO; in the data active means survival enhancement above about 18%;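 further: cells exposed to compounds for 16 hours before the ATP read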
TWEAK-Fn14 inh: inhibitors of TWEAK-Fn14 signaling, primary screen, luciferase reporter cells, uHTS | TWEAK-stimulated Fn14 reporter cells, luciferase luminescence, 8 h | inhibition, % at 10 µM | 2% of 360,000 active | AID 1159606, 2016; in the data active means inhibition above about 50%
Starred values were filed as active, the others as inactive; ? = inconclusive; . = not tested or not shown.

SMILES	KKLEB tox	HIF-2a block	CF NFkB inh	LGR2 inh	hiPSC survival	TWEAK-Fn14 inh
CC(C)n1ncc2c(C(=O)Nc3cccc(C#N)c3)cc(C3CC3)nc21	14	13	20	95*	0	54*
CC(=O)N1CCc2cc(S(=O)(=O)NC(CC(C)C)C(=O)Nc3ccc4c(c3)OCCO4)ccc21 (stereo not drawn)	-9	11	10	.	-2	57*
CN(C)C(=O)C[C@H]1C=C[C@H](NC(=O)Nc2cccc(F)c2)[C@H](CO)O1	.	.	.	18	.	.
C[C@@H]1CN([C@H](C)CO)C(=O)c2cccc(NC(=O)C3CCOCC3)c2O[C@H]1CN(C)C(=O)NC1CCCCC1	.	.	.	-23	.	.
Cc1ccc(S(=O)(=O)Nc2ccc3c(c2)C(=O)N([C@@H](C)CO)C[C@@H](C)[C@H](CN(C)C(=O)CCCN(C)C)OCCCC[C@H](C)O3)cc1	.	.	.	15	.	.
O=C(C[C@@H]1C=C[C@@H](NC(=O)c2ccncc2)[C@H](CO)O1)NCCc1ccncc1	.	.	.	-3	.	.
O=C(CCN1CCCCC1)N[C@H]1CC[C@@H](CCNS(=O)(=O)c2ccccc2)O[C@@H]1CO	.	.	.	1	.	.
CC=Cc1ccc2n(c1=O)C[C@@H]1[C@@H](CO)[C@H](C(=O)Nc3ccc(-c4ccccc4)cc3)N(C)[C@H]21 (mixture of isomers)	.	.	.	-6	.	.
Fc1ccc(CNc2ncccn2)cc1	8	6	-12	-3	0	15
Oc1c(C(Nc2nc3ccccc3s2)c2ccco2)ccc2cccnc12 (stereo not drawn)	-20	-231	-41	.	-1	57*
CN(C)S(=O)(=O)c1cc(NC(=O)CSc2nn(-c3ccc(Cl)cc3)c(=S)s2)ccc1Cl	-5	4	4	-11	-1	83*
CN1CCN(C(=O)C[C@@H]2CC[C@@H]3[C@H](COC[C@H](O)CN3S(=O)(=O)c3cccc(Cl)c3)O2)CC1	.	.	.	-8	.	.
C[C@H](NC(=O)[C@H]1[C@H](CO)[C@H]2Cn3c(cccc3=O)[C@H]2N1CC1CCCC1)c1ccccc1	.	.	.	4	.	.
CCCC#Cc1cnc2c(c1)C(=O)N([C@@H](C)CO)C[C@@H](C)[C@H](CN(C)C(=O)NC1CCCC1)O2	.	.	.	-7	.	.
Cc1ccc(C(=O)c2cc([N+](=O)[O-])ccc2N2CCOCC2)cc1	-18	7	30	-21	-1	10
COc1ccc(C(=O)Cn2c(C)nc([N+](=O)[O-])c2Br)cc1	-12	21	33	20	-1	50*
COc1cc2[nH]c3c(N4CCN(c5ccc(Cl)cc5)CC4)ncnc3c2cc1OC	-11	14	-20	23	2	-9
CCOc1ccc(C(C(=O)NCC2CCCO2)N(C(=O)c2snc(C(N)=O)c2N)c2ccccc2F)cc1 (stereo not drawn)	-10	13	6	2	0	57*
CCC(C)NS(=O)(=O)c1ccc(NC(=O)C(Sc2ccccc2)c2ccccc2)cc1 (stereo not drawn)	18	16	-2	30	1	41
Cc1ccc(CNc2ccc([N+](=O)[O-])cc2C(N)=O)cc1	-11	-296	2	-104	2	-34
O=C(N/N=C/c1ccccc1)c1n[nH]c2c1CCCC2	-32	-112	-2	31	-2	54*
CCN(CC)c1ccc2nc3ccccc3[n+](CC)c2c1	13	17	-5	.	-1	64*
CC(C)(C)NC(=S)N/N=C/c1c(Cl)cccc1Cl	-2	-7	-4	-10	-1	-9
CC(C)c1ccc(-c2nnn(CCC(=O)O)n2)cc1	3	89*	-10	.	-2	87*
O=C(Nc1ccc(N2CCOCC2)cc1)c1ccncc1	-5	-65	6	.	0	9
SMILES	KKLEB tox	HIF-2a block	CF NFkB inh	LGR2 inh	hiPSC survival	TWEAK-Fn14 inh
Cc1cccc(NC(=O)Nc2cccc(C#N)c2)n1	6	-307	16	-10	1	1
COc1cc(NS(C)(=O)=O)c(OC)cc1NC(=O)c1ccccc1	-4	8	1	.	5	57*
O=C(C[C@@H]1C=C[C@H](NC(=O)c2ccncc2)[C@H](CO)O1)Nc1ccc(-c2ccccc2)cc1	.	.	.	-12	.	.
O=C(CCCN1C(=O)/C(=C/c2ccccc2Cl)SC1=S)NNC(=O)c1ccc(Cl)cc1	-9	73*	4	6	0	53*
Cc1noc(C)c1S(=O)(=O)N(C)C[C@H]1Oc2ccc(NC(=O)CCCCCC(=O)Nc3ccccc3N)cc2CC(=O)N([C@@H](C)CO)C[C@@H]1C	.	.	.	21	.	.
CCOc1nc(N2CCCCC2)nc(-n2cc(-c3ccccc3)nn2)n1	1	16	-4	-17	2	72*
CC[C@@]12C(=O)N(c3ccc(C)cc3)C(=O)N1[C@H](c1cccc(C)c1)[C@@H]1C(=O)N(Cc3ccccc3)C(=O)[C@@H]12	-2	3	-2	-2	5	13
COc1ccc(OCc2cc(C(=O)N(C)C3CCOCC3)no2)c2ccccc12	-20	-177	-35	-60	0	79*
C[C@H](CO)N1C[C@H](C)[C@@H](CN(C)C(=O)CCC(F)(F)F)OCCCC[C@H](C)Oc2ccc(NC(=O)NC3CCCCC3)cc2C1=O	.	.	.	10	.	.
O=C(O)c1ccc(Nc2cc(Cl)c3nonc3c2[N+](=O)[O-])cc1	9	13	2	5	3	7
COc1ccc2c(CC(=O)Nc3ccc(OC)c(S(=O)(=O)N4CCOCC4)c3)coc2c1	4	-31	-1	11	2	-6
O=C(/C=C/c1ccnc2ccccc12)c1cccs1	-14	-98	61*	2	-2	65*
N=c1c2c(ncn1Cc1ccco1)Oc1c(ccc3ccccc13)C2c1ccccc1 (stereo not drawn)	-31	-51	34	10	-2	56*
Cc1ccc2sc(-c3ccc(NC(=O)/C=C\C(=O)O)cc3)nc2c1	-15	-234	-22	?	-2	55*
Oc1[nH]c2c(Cl)cc(Cl)cc2c1N=NC(=S)NCC1CCCO1 (stereo not drawn)	18	23	-42	11	0	103*
Cc1cccnc1NC(=O)c1cc2ccccc2oc1=O	-7	-85	-1	-28	0	80*
C[C@@H]1CN([C@H](C)CO)C(=O)c2cccc(NC(=O)Nc3ccc(C(F)(F)F)cc3)c2O[C@@H]1CN(C)S(=O)(=O)c1ccccc1	.	.	.	-7	.	.
